Test results taken from ChEMBL document CHEMBL3988442, “University of Dundee, Small-Polar-MMV Screening Library” (2021).

Target: AMP-activated protein kinase, AMPK (Homo sapiens) (UniProt P54646+O43741+P54619+Q9UGJ0+Q9Y478+Q13131+Q9UGI9)
Assay: AMP-dependent Kinase enzyme assay. An in vitro enzyme assay that detects ADP turnover that is directly proportional to AMPK activity. This uses naive AMPK that is activated during the assay with MK-8722
Type: functional
Parameters: scale not given: direction of the effect not stated beside the values
Details: 30 µM

| SMILES | Percent Effect |
| --- | --- |
| Cc1cc(C(=O)NCCC(=O)N2CCCc3ccccc32)no1 | -5.97% |
| CN1CCN([C@H]2CCN(C(=O)c3nn(C)cc3Cl)C[C@H]2CCCO)CC1 | 4.08% |
| Cc1[nH]c2c(F)cccc2c1CC(=O)NC1CCCCNC1=O (centres undefined) | 10.4% |
| Cn1ncnc1NCc1ccc(Cl)cc1 | 7.15% |
| O=C(NCc1nncn1C1CC1)c1ccccc1OCC1CC1 | 1.41% |
| CCC(C)Oc1ccc(CNCCc2c[nH]cn2)cc1Cl (centres undefined) | -17.6% |
| COC(=O)c1ccc(N(C(=O)c2cscn2)C(C)C)c(C)c1 | -0.314% |
| COc1ccccc1CN(C)C(=O)C[S+]([O-])Cc1cc(C)on1 (centres undefined) | -2.86% |
| CN1CCCC(CCC(=O)N2CCc3c(nc(CC4CC4)[nH]c3=O)C2)C1 (centres undefined) | 10.8% |
| N#Cc1ncn(CC(=O)N2CCCC2c2cccs2)n1 (centres undefined) | -12% |
| CCc1c(C)nn(CCN2CC3(CCOC3)CCC2=O)c1C (centres undefined) | -3.55% |
| COc1ccc(-n2cccn2)c(CN2CCOCC(CN(C)C)C2)c1 (centres undefined) | 1.67% |
| CC1CCN(CC(=O)N(C)CCc2noc(C3CC3)n2)C1=O (centres undefined) | -1.6% |
| CN(C)C(=O)c1ccc2c(c1)nc(N1CC[C@H](O)C1)n2C | 1.76% |
| COc1ccc(NC(=O)N2CCCC(CO)C2)c(C)c1 (centres undefined) | -4.81% |
| C[C@@H]1CN(Cc2cc3ccccc3n2C)CC[C@]1(C)O | 5.04% |
| Cc1oc(-c2ccco2)nc1CN1CCc2cnc(C(C)C)nc2C1 | -25.9% |
| O=C(Cn1cc(-c2ccccc2)cn1)N1CCNC1=O | 0.445% |
| O=C(NCc1nnc2n1CCC2)c1ccc(Br)s1 | -4.78% |
| C[C@@H]1CN(Cc2cn(C)nc2-c2ccccc2F)C[C@H](C)O1 | 19.5% |

| SMILES | Percent Effect |
| --- | --- |
| Cc1ncc(CNC(=O)NCC(C)Oc2ccccc2F)s1 (centres undefined) | 6.1% |
| CC(c1nc(-c2cccnc2)no1)N(C)CCCOc1ccccc1 (centres undefined) | -4.41% |
| COC(=O)c1ccc(Cn2cnc(C#N)n2)cc1 | 1.34% |
| Cc1n[nH]c(C)c1CNc1ccc(-c2nc(C3CC3)no2)cn1 | -4.61% |
| O=C(NCC(O)c1cccc(O)c1)C1CCN(C2CCCCC2)CC1 (centres undefined) | 0.496% |
| CC(C)(C)c1ccc(-n2ncc3c2CCCC3N)cc1 (centres undefined) | 5.4% |
| CCN1CC2(CCN(CC3COCCO3)CC2)OC1=O (centres undefined) | -1.21% |
| Cc1noc(C)c1-c1cccc(C2CCN(S(=O)(=O)N(C)C)CC2)n1 | 5.6% |
| COc1cc(Cl)ccc1CNC(=O)N(C)C(C)CS(C)(=O)=O (centres undefined) | -1.65% |
| CC(C)Cc1cc(CNC(=O)c2cccc3c2OCC3)no1 | 3.36% |
| O=C1CN([C@@H]2CC[C@@H](NS(=O)(=O)c3ccccc3)[C@H]2O)CCN1 | 11.7% |
| Cc1c(NC(=O)CN2CCN(C3CCCC3)C(=O)C2)cnn1C | 2.4% |
| O=C(Cc1c[nH]c(=O)[nH]c1=O)N1CCCCC1CCc1ccccc1 (centres undefined) | -1.5% |
| CC(C)c1cc(C(=O)N(Cc2ccncc2)CC2CCCO2)no1 (centres undefined) | -4.12% |
| Cc1ncsc1CCN(C)Cc1ccc(Br)o1 | -1.27% |
| CC(c1nnc(-c2ccccc2)o1)N1CCC(Nc2ccccc2)CC1 (centres undefined) | 4.64% |
| CNC(=O)C1CN(C(=O)Cc2ccc(OC)cc2)Cc2cn(C)nc21 (centres undefined) | -3.48% |
| CC(C)(C)CN(CCC#N)C(=O)c1cccc(CC#N)c1 | 4.84% |
| Fc1cccc(CN2CCC[C@H](Cn3nnc(-c4ccccn4)n3)C2)c1 | 9.12% |
